Experimental data published in PubChem BioAssay (NCATS).
Results filed as inconclusive are left out. Unmarked numbers belong to inactive results. Activity calls are given as the source filed them. Calls come from the whole dose curve; as a rule, active = well fitted cell-killing curve with a large enough effect; inconclusive = small, poorly fitted or top-dose-only effect, or effect the other way; inactive = no such curve, though single readings can be large or run the other way.

Key:
[1] = Quantitative High-Throughput drug screen in 47 multiple myeloma cell lines against the NCATS MIPE library collection: OCIMY1_PLB cell viability assay (AID 1918979); note: series mostly up to about 46 µM; nearly all actives have a fitted effect of over 35% in size
How it was run: (§1)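 ATP-based CellTiter-Glo luminescence after 48 h drug exposure (37 °C, 5% CO2) of 500 myeloma cells per well. DMSO-only wells set 100% viability, media-only wells 0%; MIPE 4.0 library added by pin tool.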

[2] = Quantitative High-Throughput drug screen in 47 multiple myeloma cell lines against the NCATS MIPE library collection: MM1R_ATCC cell viability assay (AID 1918981); note: nearly all actives have a fitted effect of over 35% in size; note: potency is the fitted concentration of half-maximal effect
How it was run: as §1

[3] = Quantitative High-Throughput drug screen in 47 multiple myeloma cell lines against the NCATS MIPE library collection: KMS34_JCRB cell viability assay (AID 1918985); note: nearly all actives have a fitted effect of over 40% in size; note: potency is the fitted concentration of half-maximal effect
How it was run: as §1

[4] = Quantitative High-Throughput drug screen in 47 multiple myeloma cell lines against the NCATS MIPE library collection: OCIMY7_PLB cell viability assay (AID 1918987); note: nearly all actives have a fitted effect of over 65% in size; note: potency is the fitted concentration of half-maximal effect
How it was run: as §1

[5] = Quantitative High-Throughput drug screen in 47 multiple myeloma cell lines against the NCATS MIPE library collection: SKMM1_PLB cell viability assay (AID 1919863); details: SKMM1 myeloma viability, CellTiter-Glo ATP, 48 h; viability: hits give low values; note: nearly all actives have a fitted effect of over 35% in size; note: potency is the fitted concentration of half-maximal effect; for viability: series mostly up to about 46 µM
How it was run: as §1

[6] = Quantitative High-Throughput drug screen in 47 multiple myeloma cell lines against the NCATS MIPE library collection: XG1_PLB cell viability assay (AID 1919866); note: nearly all actives have a fitted effect of over 35% in size; note: potency is the fitted concentration of half-maximal effect
How it was run: as §1

[7] = Quantitative High-Throughput drug screen in 47 multiple myeloma cell lines against the NCATS MIPE library collection: VP6_DJ cell viability assay (AID 1919867); note: nearly all actives have a fitted effect of over 40% in size; note: potency is the fitted concentration of half-maximal effect
How it was run: as §1

[8] = Quantitative High-Throughput drug screen in 47 multiple myeloma cell lines against the NCATS MIPE library collection: PE2_PLB cell viability assay (AID 1919869); note: nearly all actives have a fitted effect of over 35% in size; note: potency is the fitted concentration of half-maximal effect
How it was run: as §1

[9] = Quantitative High-Throughput drug screen in 47 multiple myeloma cell lines against the NCATS MIPE library collection: PCM6_Riken cell viability assay (AID 1919870); note: nearly all actives have a fitted effect of over 30% in size; note: potency is the fitted concentration of half-maximal effect
How it was run: as §1

[10] = Quantitative High-Throughput drug screen in 47 multiple myeloma cell lines against the NCATS MIPE library collection: OPM2_DSMZ cell viability assay (AID 1919872); note: nearly all actives have a fitted effect of over 30% in size; note: potency is the fitted concentration of half-maximal effect
How it was run: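 Myeloma cell lines, 500 cells per well, exposed to MIPE 4.0 library compounds for 48 h at 37C, 5% CO2. Viability from ATP by CellTiter-Glo luminescence; normalised to DMSO (100%) and media-only (0%) wells.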

[11] = Quantitative High-Throughput drug screen in 47 multiple myeloma cell lines against the NCATS MIPE library collection: MM1S_ATCC cell viability assay (AID 1918980); note: nearly all actives have a fitted effect of over 45% in size; note: potency is the fitted concentration of half-maximal effect
How it was run: as §1

[12] = Quantitative High-Throughput drug screen in 47 multiple myeloma cell lines against the NCATS MIPE library collection: LP1_DSMZ cell viability assay (AID 1918982); note: nearly all actives have a fitted effect of over 35% in size; note: potency is the fitted concentration of half-maximal effect
How it was run: as §1

[13] = Quantitative High-Throughput drug screen in 47 multiple myeloma cell lines against the NCATS MIPE library collection: OCIMY5_PLB cell viability assay (AID 1918988); note: potency is the fitted concentration of half-maximal effect; nearly all actives have a fitted effect of over 65% in size
How it was run: as §1

[14] = Quantitative High-Throughput drug screen in 47 multiple myeloma cell lines against the NCATS MIPE library collection: XG6_PLB cell viability assay (AID 1919865); note: nearly all actives have a fitted effect of over 40% in size; note: potency is the fitted concentration of half-maximal effect
How it was run: as §1

[15] = Quantitative High-Throughput drug screen in 47 multiple myeloma cell lines against the NCATS MIPE library collection: U266_ATCC cell viability assay (AID 1919864); note: nearly all actives have a fitted effect of over 35% in size; note: potency is the fitted concentration of half-maximal effect
How it was run: as §1

[16] = Quantitative High-Throughput drug screen in 47 multiple myeloma cell lines against the NCATS MIPE library collection: RPMI8226_ATCC cell viability assay (AID 1919871); note: nearly all actives have a fitted effect of over 30% in size; note: potency is the fitted concentration of half-maximal effect
How it was run: as §1

[17] = Quantitative High-Throughput drug screen in 47 multiple myeloma cell lines against the NCATS MIPE library collection: L363_DSMZ cell viability assay (AID 1918984); note: nearly all actives have a fitted effect of over 40% in size; note: potency is the fitted concentration of half-maximal effect
How it was run: as §1

[18] = Quantitative High-Throughput drug screen in 47 multiple myeloma cell lines against the NCATS MIPE library collection: OPM1_PLB cell viability assay (AID 1918989); note: nearly all actives have a fitted effect of over 40% in size; note: potency is the fitted concentration of half-maximal effect
How it was run: as §1

[19] = Quantitative High-Throughput drug screen in 47 multiple myeloma cell lines against the NCATS MIPE library collection: UTMC2_PLB cell viability assay (AID 1919868); note: nearly all actives have a fitted effect of over 55% in size; note: potency is the fitted concentration of half-maximal effect
How it was run: as §1

[20] = Quantitative High-Throughput drug screen in 47 multiple myeloma cell lines against the NCATS MIPE library collection: KMS28PE_JCRB cell viability assay (AID 1918983); note: nearly all actives have a fitted effect of over 35% in size; note: potency is the fitted concentration of half-maximal effect
How it was run: as §1

Q: For CCCCC(CC)COC(=O)C(C#N)=C(c1ccccc1)c1ccccc1 (stereo unspecified), which Potency [1] is on record?
A: inactive

Q: And the Potency [2]?
A: inactive

Q: What about the Potency [3] of the same compound?
A: inactive

Q: What about the Potency [4] of the same compound?
A: inactive

Q: And the viability [5]?
A: 130%

Q: And the Potency [6]?
A: inactive

Q: What about the Potency [7] of the same compound?
A: inactive

Q: What about the Potency [8] of the same compound?
A: inactive

Q: What about the Potency [9] of the same compound?
A: inactive

Q: And the Potency [10]?
A: inactive

Q: With N=C(N)c1ccc2cc(OC(=O)c3ccc(N=C(N)N)cc3)ccc2c1 as the compound, how does the Potency [11] read?
A: inactive

Q: What about the Potency [2] of the same compound?
A: inactive

Q: And the Potency [12]?
A: inactive

Q: And the Potency [3]?
A: 6.62 µM (active)

Q: What about the Potency [13] of the same compound?
A: 18.7 µM (active)

Q: What about the Potency [5] of the same compound?
A: 8.33 µM (active)

Q: What about the Potency [14] of the same compound?
A: inactive

Q: What about the Potency [6] of the same compound?
A: inactive

Q: And the Potency [7]?
A: 5.26 µM (active)

Q: And the Potency [8]?
A: 10.5 µM (active)

Q: And the Potency [9]?
A: inactive

Q: What about the Potency [10] of the same compound?
A: 10.5 µM (active)

Q: Which Potency [11] does the source give for O=c1c(O)c(-c2ccc(O)cc2O)oc2cc(O)cc(O)c12 here?
A: 0.833 µM (active)

Q: And the viability [5]?
A: 122%

Q: And the Potency [15]?
A: inactive

Q: What about the Potency [14] of the same compound?
A: inactive

Q: And the Potency [6]?
A: 0.833 µM (active)

Q: What about the Potency [9] of the same compound?
A: inactive

Q: What about the Potency [16] of the same compound?
A: inactive

Q: And the Potency [10]?
A: inactive

Q: With COc1cc2c(N3CCN(C(=O)Nc4ccc(OC(C)C)cc4)CC3)ncnc2cc1OCCCN1CCCCC1 as the compound, how does the Potency [11] read?
A: 26.4 µM (active)

Q: What about the Potency [17] of the same compound?
A: inactive

Q: And the Potency [4]?
A: 16.6 µM (active)

Q: What about the Potency [18] of the same compound?
A: 9.35 µM (active)

Q: And the Potency [15]?
A: 23.5 µM (active)

Q: What about the Potency [6] of the same compound?
A: 13.2 µM (active)

Q: And the Potency [7]?
A: 8.33 µM (active)

Q: What about the Potency [19] of the same compound?
A: 4.18 µM (active)

Q: What about the Potency [8] of the same compound?
A: 16.6 µM (active)

Q: What about the Potency [9] of the same compound?
A: 6.62 µM (active)

Q: For Cc1cc(=O)c2c(O)c3c(O)cc(=O)c4c3c3c(cc(O)c1c23)C(C)(C)C=4O, which Potency [2] is on record?
A: 4.18 µM (active)

Q: And the Potency [12]?
A: 5.9 µM (active)

Q: And the Potency [20]?
A: 6.62 µM (active)

Q: And the Potency [17]?
A: 0.743 µM (active)

Q: And the Potency [3]?
A: 13.2 µM (active)

Q: What about the Potency [13] of the same compound?
A: 8.33 µM (active)

Q: What about the Potency [5] of the same compound?
A: 5.26 µM (active)

Q: What about the Potency [15] of the same compound?
A: 26.4 µM (active)

Q: And the Potency [14]?
A: 0.743 µM (active)

Q: And the Potency [6]?
A: 1.05 µM (active)

Q: And the Potency [7]?
A: 0.469 µM (active)

Q: And the Potency [19]?
A: 0.296 µM (active)

Q: And the Potency [8]?
A: 0.296 µM (active)

Q: And the Potency [9]?
A: 1.87 µM (active)

Q: And the Potency [16]?
A: 1.48 µM (active)

Q: What about the Potency [10] of the same compound?
A: 13.2 µM (active)

Q: What does the source list for O=C(NCC1CCCCN1)c1cc(OCC(F)(F)F)ccc1OCC(F)(F)F (stereo unspecified)?
A: Potency [11]: 8.33 µM (active); Potency [17]: 0.743 µM (active); Potency [4]: 7.43 µM (active); Potency [15]: 9.35 µM (active); Potency [14]: 3.32 µM (active); Potency [6]: 3.32 µM (active); Potency [7]: 3.72 µM (active); Potency [8]: 9.35 µM (active); Potency [9]: 4.69 µM (active)

Q: Which Potency [11] does the source give for Cc1nccn1CC1CCc2c(c3ccccc3n2C)C1=O (stereo unspecified) here?
A: 26.4 µM (active)

Q: What about the Potency [2] of the same compound?
A: inactive

Q: And the Potency [20]?
A: 20.9 µM (active)

Q: What about the Potency [18] of the same compound?
A: 18.7 µM (active)

Q: And the viability [5]?
A: 99.5%

Q: What about the Potency [15] of the same compound?
A: 23.5 µM (active)

Q: What about the Potency [7] of the same compound?
A: inactive

Q: What about the Potency [8] of the same compound?
A: inactive

Q: And the Potency [9]?
A: inactive

Q: What about the Potency [16] of the same compound?
A: inactive

Q: What about the Potency [10] of the same compound?
A: inactive

Q: With Cc1cccc(CN2CCN(C(c3ccccc3)c3ccc(Cl)cc3)CC2)c1 (stereo unspecified) as the compound, how does the Potency [11] read?
A: 20.9 µM (active)

Q: And the Potency [4]?
A: 9.35 µM (active)

Q: And the Potency [13]?
A: 20.9 µM (active)

Q: And the Potency [18]?
A: 20.9 µM (active)

Q: What about the Potency [14] of the same compound?
A: 14.8 µM (active)

Q: And the Potency [19]?
A: 20.9 µM (active)

Q: And the Potency [9]?
A: 16.6 µM (active)

Q: Which results are given for CN(C)c1ccc2nc3ccc(=[N+](C)C)cc-3sc2c1?
A: Potency [11]: 2.64 µM (active); Potency [2]: 1.05 µM (active); Potency [12]: 4.69 µM (active); Potency [17]: 3.72 µM (active); Potency [4]: 2.35 µM (active); Potency [13]: 0.526 µM (active); Potency [5]: 1.66 µM (active); Potency [15]: 8.33 µM (active); Potency [14]: 5.26 µM (active); Potency [6]: 1.32 µM (active); Potency [7]: 1.32 µM (active); Potency [19]: 1.48 µM (active); Potency [8]: 3.72 µM (active); Potency [9]: 1.05 µM (active); Potency [16]: 6.62 µM (active)

Q: Which Potency [11] does the source give for CC(C)c1ccc2c(c1)c(SC(C)(C)C)c(CC(C)(C)C(=O)O)n2Cc1ccc(Cl)cc1 here?
A: 7.43 µM (active)

Q: And the Potency [4]?
A: 14.8 µM (active)

Q: What about the Potency [18] of the same compound?
A: inactive

Q: And the Potency [15]?
A: 20.9 µM (active)

Q: What about the Potency [6] of the same compound?
A: 23.5 µM (active)

Q: And the Potency [10]?
A: inactive

Q: What does the source list for Cc1cc2cc3c(C)cc(=O)oc3c(C)c2o1?
A: Potency [11]: 5.9 µM (active); Potency [2]: 20.9 µM (active); Potency [12]: inactive; Potency [17]: 23.5 µM (active); Potency [3]: inactive; Potency [4]: 26.4 µM (active); Potency [13]: 8.33 µM (active); Potency [5]: 26.4 µM (active); Potency [15]: 11.8 µM (active); Potency [6]: 18.7 µM (active); Potency [7]: 23.5 µM (active); Potency [8]: 20.9 µM (active); Potency [9]: 20.9 µM (active); Potency [16]: 20.9 µM (active); Potency [10]: inactive

Q: Which Potency [11] does the source give for Cc1cc(Cl)ccc1OCCCC(=O)NO here?
A: 1.18 µM (active)

Q: What about the Potency [2] of the same compound?
A: 23.5 µM (active)

Q: What about the Potency [12] of the same compound?
A: 26.4 µM (active)

Q: And the Potency [3]?
A: 26.4 µM (active)

Q: And the Potency [4]?
A: 0.59 µM (active)

Q: What about the Potency [15] of the same compound?
A: 14.8 µM (active)

Q: What about the Potency [14] of the same compound?
A: 1.05 µM (active)

Q: What about the Potency [6] of the same compound?
A: 1.05 µM (active)

Q: And the Potency [7]?
A: 3.72 µM (active)

Q: What about the Potency [19] of the same compound?
A: 9.35 µM (active)

Q: What about the Potency [8] of the same compound?
A: 7.43 µM (active)

Q: And the Potency [9]?
A: 2.35 µM (active)

Q: What about the Potency [16] of the same compound?
A: inactive

Q: What about the Potency [10] of the same compound?
A: inactive

Q: What does the source list for C[C@@H](N)C1CCC(C(=O)Nc2ccncc2)CC1 (stereo partly specified)?
A: Potency [11]: inactive; Potency [2]: inactive; Potency [12]: inactive; Potency [4]: 11.8 µM (active); Potency [13]: 11.8 µM (active); viability [5]: 141%; Potency [6]: 9.35 µM (active); Potency [19]: 6.62 µM (active); Potency [8]: 16.6 µM (active); Potency [9]: 14.8 µM (active); Potency [16]: inactive; Potency [10]: inactive

Q: Which results are given for C[Se]CCC(N)C(=O)O (stereo unspecified)?
A: Potency [11]: inactive; Potency [12]: inactive; Potency [20]: inactive; Potency [17]: inactive; Potency [18]: inactive; Potency [15]: inactive; Potency [6]: inactive; Potency [19]: inactive; Potency [8]: inactive; Potency [16]: inactive; Potency [10]: inactive
